MITF inh: inhibitors of human MITF. O75030. AlphaScreen MITF homodimerization, bead proximity signal. inhibition, % at 2.6 µM. 0.91% of 650,000 active. AID 1259374; in the data active = inhibition above about 50%
Target sequence (O75030 whole entry, looked up): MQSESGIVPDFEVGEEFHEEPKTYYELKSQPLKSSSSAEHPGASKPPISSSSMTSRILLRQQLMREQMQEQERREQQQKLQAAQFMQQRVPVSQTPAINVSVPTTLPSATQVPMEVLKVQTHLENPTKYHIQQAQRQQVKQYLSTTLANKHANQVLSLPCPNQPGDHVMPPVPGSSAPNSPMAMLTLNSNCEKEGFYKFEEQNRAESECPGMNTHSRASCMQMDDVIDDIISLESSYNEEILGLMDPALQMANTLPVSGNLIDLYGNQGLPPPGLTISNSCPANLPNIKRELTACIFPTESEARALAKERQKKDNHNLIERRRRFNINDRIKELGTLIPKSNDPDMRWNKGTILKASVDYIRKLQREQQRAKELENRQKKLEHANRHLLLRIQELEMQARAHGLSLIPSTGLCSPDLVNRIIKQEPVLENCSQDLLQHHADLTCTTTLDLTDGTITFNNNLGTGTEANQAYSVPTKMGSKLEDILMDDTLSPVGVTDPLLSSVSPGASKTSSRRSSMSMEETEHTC
TEAD-YAP inh: TEAD-YAP interaction inhibition. inhibition, % at 9.12 µM. HEK-TIYL cells, TEAD-Gal4/YAP UAS-luciferase luminescence. 1.4% of 640,000 active; in the data active = inhibition above about 32%
GPR151 ag: activators of human GPR151; activation, % at 11.2 µM; PathHunter beta-arrestin GPR151 cells, luminescence; 1% of 650,000 active; AID 1508602; Q8TDV0; in the data active = activation above about 4.9%
FBW7 activator: activators of human E3 ligase FBW7; AlphaScreen FBW7–phospho-cyclin E peptide binding, activator screen; AID 1259310; normalized activity (activation), % at 26.1 µM; Q969H0; 0.13% of 650,000 active; in the data active = normalized activity above about 1.9%;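 note: purified mutant Fbw7 with reduced substrate affinity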
A number is an active result; – = inactive; · = no result given. This is a sample that favours compounds with a hit; in the whole collection about 3.5% have one here.

SMILES | MITF inh | TEAD-YAP inh | GPR151 ag | FBW7 activator
CCCc1ccc(-c2ccc(C(=O)Nc3nc4ccccc4s3)cc2)nc1 | – | – | – | –
Clc1cc2c(c3ncccc13)OCN(Cc1ccco1)C2 | – | – | – | –
CCOc1ccc(C2NC(=O)NC(C)=C2C(=O)OCc2ccc3c(c2)OCO3)cc1 (stereo not drawn) | – | 56.0 | – | –
Cc1ccccc1-n1ncc2c(NCc3ccc(F)cc3)ncnc21 | – | – | – | –
COC(=O)c1ccc(N2CCCC2)c(NS(=O)(=O)c2ccc(C)cc2)c1 | – | 41 | – | –
CCOC(=O)c1cc2c(=O)n3ccccc3nc2n(CC(C)C)c1=NC(=O)c1cccs1 | – | – | – | –
CCCC(=O)NC(c1cccc([N+](=O)[O-])c1)c1ccc2cccnc2c1O (stereo not drawn) | – | 66 | – | –
NNC(=O)c1cc(-c2ccccc2)n(-c2ccccc2)n1 | – | – | – | –
COC(=O)c1c(NC(=O)COc2ccccc2C)sc2c1CCCC2 | – | – | – | –
C=CCN1C(=O)CS/C1=N/S(=O)(=O)c1ccc(Cl)s1 | – | – | – | –
CCN(CC)C(=O)C1CCCN(Cc2ccc(C)cc2)C1 (stereo not drawn) | – | – | – | –
Cc1cncc2cccc(NC3CCCN(C(=O)C(O)c4ccc(Br)cc4)C3)c12 (stereo not drawn) | – | 47.5 | – | –
COc1ccc(CCNc2ncnc3c2nc(Nc2ccc(N4CCOCC4)cc2)n3C(C)C)cc1 | – | 79.0 | – | –
NC(=O)c1ccccc1Nc1cc(Nc2ccc(-n3cnc(N4CCOCC4)n3)cc2)ncc1C(F)F | – | 42 | – | –
CCCC1N=C(c2cccc(OC)c2)CC(c2cc(Br)ccc2O)N1 (stereo not drawn) | – | 39 | – | –
O=C(Nc1ccc2oc(-c3ccccc3)nc2c1)c1cc([N+](=O)[O-])ccc1Br | – | 36 | – | –
CCCn1c(=O)[nH]c2c(C(N)=O)nc(-c3cccc(OC)c3)nc21 | – | – | – | –
Clc1ccc(C2NCCS2)c(Cl)c1 (stereo not drawn) | – | – | – | –
COc1ccccc1C(=O)Nc1cccc(N2CCC(NCCc3cccs3)CC2)c1 | – | 51 | – | –
O=C1CSC(=S)N1/N=C/c1ccccc1OS(=O)(=O)c1ccccc1 | – | – | – | –
O=C(CCc1nc2ccccc2s1)c1ccccc1 | – | – | – | 2.0
CC1=C(C(=O)OC2CCCCCC2)C(c2ccccc2[N+](=O)[O-])CC(=O)N1 (stereo not drawn) | – | – | – | –
CC(CC(=O)Nc1ccc(F)cc1F)S(=O)(=O)c1ccc2c(c1)OCC(=O)N2 (stereo not drawn) | – | – | – | –
Clc1cnc(Nc2ccc(-n3cnc(N4CCOCC4)n3)cc2)nc1-c1cn[nH]c1 | – | 55 | – | –
c1cc(-c2cncc(N3CCOCC3)c2)nc(Nc2ccc(-n3cncn3)cc2)n1 | – | – | – | –
SMILES | MITF inh | TEAD-YAP inh | GPR151 ag | FBW7 activator
Oc1ccc(-c2cn3c(n2)SCC3)cc1 | – | – | – | –
Cc1n[nH]c(C)c1-c1ccc2cnc(Nc3ccc(-n4cnc(N5CCOCC5)n4)cc3)nc2c1 | – | 35 | – | –
COc1cccc(Nc2c(-c3ccc(C(C)C)cc3)c(=O)c2=O)c1 | – | – | – | –
CCCC(CCC)C(=O)Nc1cccnc1 | – | – | – | –
COc1cc(Nc2cc(C)nc(Nc3ccccc3)n2)cc(OC)c1OC | – | 47 | – | –
O=C(/C=C\Nc1cccc(F)c1)c1ccc2c(c1)OCO2 | – | 55 | – | –
CCN(CC)c1ccc2cc(-c3nc(-c4ccc(C)cc4C)cs3)c(=O)oc2c1 | – | – | – | –
O=C(c1ccco1)N1CCN(c2ncc(-c3ccccc3CO)n3ccnc23)CC1 | – | – | – | 6.7
O=C1C2=C(Nc3[nH]c(=O)[nH]c(=O)c3C2c2ccc(Cl)cc2)c2ccccc21 (stereo not drawn) | – | 42 | – | –
COc1ccc(NC(=O)CCS(=O)(=O)c2cc3c(cc2Cl)NC(=O)CO3)cc1 | – | – | – | –
c1cc(-n2cnc3c(NCCN4CCOCC4)nc(N4CCOCC4)nc32)cs1 | – | 56 | – | –
O=C(NC1c2ccccc2-c2ccccc21)c1cccc([N+](=O)[O-])c1 | – | 54.1 | – | –
COc1ccc(-c2cc3nc(C)cc(N)n3n2)cc1 | – | 74 | – | –
Cn1cc(-c2ccc3cnc(Nc4ccc(-n5cnc(N6CCOCC6)n5)cc4)nc3c2)cn1 | – | 96.2 | – | –
O=C(Nc1ccccc1)OCc1cc2cccc3c2n(c1=O)CCC3 | – | – | – | –
O=C(O)CCC(=O)Nc1ccc(-c2nc3cc4ccccc4cc3[nH]2)cc1 | – | – | – | –
COC(=O)c1ccc(NC(=O)CSc2nc3sc4c(c3c(=O)[nH]2)CCC4)cc1 | – | – | – | –
Cc1ccc(O)c(C2=Nc3ccccc3N=C(c3cccc(Br)c3)C2)c1 | – | – | – | –
C#CCn1c(=NC(=O)C2COc3ccccc3O2)sc2cc(OC)c(OC)cc21 (stereo not drawn) | – | 35 | – | –
CCOc1ccc(N(CC)S(=O)(=O)c2cccc3cccnc23)cc1 | – | 53 | – | –
c1cc(-c2cnc3ccc(NCc4ccc5c(c4)OCO5)nn23)cs1 | – | – | – | –
CCN1CCOc2ccc(C(C)(O)CN(C)C)cc2C1 (stereo not drawn) | – | – | – | –
c1cc(-n2cnc(N3CCOCC3)n2)ccc1Nc1ncc2cc(-c3cn[nH]c3)ccc2n1 | – | – | – | –
Cc1nc(-c2ccc(NC(=O)c3cc4cc(Br)cc(Br)c4oc3=O)cc2)cs1 | – | – | – | –
Cc1ccccc1/C=N/NC(=O)c1ccc(Br)cc1 | – | – | – | –
SMILES | MITF inh | TEAD-YAP inh | GPR151 ag | FBW7 activator
Cc1ccn2c(/C(=C3/N=C(c4ccccc4)OC3=O)N(C)C)cnc2c1 | – | 34 | – | –
Cc1cc(NC(=O)Nc2ccccc2)ccc1N1CCCCC1=O | – | 37 | – | –
COc1cc(C2CC(=O)c3c([nH]c(C(=O)OCCOC(C)C)c3C)C2)cc(OC)c1OC (stereo not drawn) | – | 66 | – | –
COc1ccc(OC)c(CN2CCN(Cc3ccc(OC)cc3OC)CC2)c1 | – | – | – | –
COCCCNCCCOc1c(C)cccc1C(C)(C)C | – | – | – | –
CCOC(=O)N1CCc2c(sc(NC(=O)/C=C/c3ccccc3)c2C(N)=O)C1 | – | 39.6 | – | –
Cc1csc(NC(=O)CCN2C(=O)/C(=C/C=C/c3ccccc3)SC2=S)n1 | 61 | – | – | –
COc1ccc(/C=C2\Oc3cc(OCC(=O)OC(C)C)ccc3C2=O)cc1 | – | – | – | –
Cc1ccc2nc(-c3ccc(NC(=O)/C=C/c4ccccc4)cc3)sc2c1 | – | – | – | –

Bioassay records: PubChem, The Scripps Research Institute Molecular Screening Center
